Dicer processing – human Dicer pre-microRNA cleavage inhibition. 6% of 47,000 active. AID 1347074. z-score at 25 µM. cat-ELCCA pre-miR-21 Dicer processing, chemiluminescence; hits give high values; in the data active = z-score above about 3, passing the limit was not always enough;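 also: plate controls were vehicle for no effect and no enzyme for full effect; higher signal means more uncleaved substrate so more Dicer inhibition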
* marks the source's active call; other numbers are inactive results. The full list was thinned out, with hits kept by preference.

SMILES | Dicer processing
O=C(CCCN1CCN(c2ccccn2)CC1)c1ccc(F)cc1 | 1.2
O=C(NC1CCCC1)c1nn2c(c1Cl)NC(c1ccccc1)CC2C(F)(F)F (centres undefined) | -0.2
CCOc1nc2c(c(-c3ccc(OC)cc3)c1C#N)Cc1ccccc1-2 | -1.6
O=C1CC(N2CCN(c3ccccc3)CC2)C=C1Nc1ccccc1 (centres undefined) | 4*
Cn1cnc(S(=O)(=O)Nc2ccc(N3CCCCC3)cc2)c1 | -1.5
COc1ccc(C(=O)N2CCSC2=S)cc1OC | 3.5*
O=C(CN1C2=NCCN2c2ccccc21)c1cccc2ccccc12 | 1.5
Cc1cc(/C=N\Nc2ccc([N+](=O)[O-])cc2)c2c(C)ccc(C(C)C)cc1-2 | 4.4
Cc1c(Cl)cccc1NC(=S)/N=C/N(C)C | 0.26
CCN(CC)c1ccc(Nc2nc(-c3cccnc3)cs2)cc1 | 0.14
CCOc1ccc2c(c1)-c1c(sn(-c3ccccc3OC)c1=S)C(C)(C)N2 | 0.92
O=[N+]([O-])c1cc(Br)cc2c1[nH]c1c(Br)cc(Br)cc12 | 0.33
COC(=O)c1cc(=O)n(-c2ccccc2C(F)(F)F)[nH]1 | 3.2*
O=C1CC(c2ccc3c(c2)OCO3)c2c(ccc3ccccc23)N1 (centres undefined) | 0.95
CCCOc1cccc(C2c3c(oc4ccccc4c3=O)C(=O)N2c2nc(C)c(C)s2)c1 (centres undefined) | 0.66
CNC(=S)NNC(=O)CN1C(=O)CSc2ccc(C(F)(F)F)cc21 | -0.71
c1ccc(-c2ccc(-c3nc(-c4cccnc4)no3)cc2)cc1 | 3.2*
O=C1CCCC2=C1C(c1ccccc1OCc1ccccc1F)C1=C(CCCC1=O)N2 | 0.2
CC12CN3CC(C)(CN(C1)C3c1ccc(O)cc1O)C2=O (centres undefined) | -2.8
CCN(CC)C(=O)C1Sc2nnc(C)n2NC1c1ccc(C)cc1 (centres undefined) | 0.82
NNC(=O)CN1C(=O)CSc2ccc(C(F)(F)F)cc21 | 6.2*
FC(F)(F)c1cccc(-c2nnc(SCc3ccccc3)o2)n1 | -0.83
O=C(Nc1ccc2ccccc2n1)c1c(Cl)cccc1Cl | 1.7
COc1ccc(S(=O)(=O)n2cnc3cc(C)c(C)cc32)c2ccccc12 | 9.2
COc1cc(C2c3c(oc4ccc(Br)cc4c3=O)C(=O)N2Cc2ccccc2)ccc1O (centres undefined) | 2.4
SMILES | Dicer processing
CCOC(=O)c1c(C)oc2ccc(OCc3ccc(Br)cc3)cc12 | 0.4
Clc1ccccc1-c1cc2ccccc2[nH]1 | 4*
O=C(N/C=C/c1ccsc1)Nc1ccccc1C(F)(F)F | 0.6
O=C(O)CCCN1C(=O)C(=O)/C(=C(/O)c2ccccc2)C1c1ccc(Br)cc1 (centres undefined) | 3.9*
CCSc1nc2c(c(=O)[nH]1)C1(CCCC1)Cc1ccccc1-2 | 0.22
Clc1ccc(C2N(Cc3ccccc3)CCC3CCCCN32)cc1 (centres undefined) | -0.45
Oc1ccc(NCc2cccs2)cc1 | 1
Cc1nc(C#N)c(N2CCCCC2)o1 | 0.14
Cc1ccc(S(=O)(=O)Oc2c(Cc3ccccc3)c(=O)n(C)c3ccccc23)cc1 | 3.8*
COc1ccc(-c2[nH]ncc2CN2CCN(c3ncc(C(F)(F)F)cc3Cl)CC2)cc1 | -1.6
CC1(C)CC(=O)C2=C(C1)NC(=O)CC2C(=O)Nc1ccc(F)c(Cl)c1 (centres undefined) | -0.07
C/C(=N/NC(=O)c1ccccc1)C(=O)O | 3.3*
O=S(=O)(c1ccccc1)c1csc(S(=O)(=O)N2CCCN(c3c(Cl)cncc3Cl)CC2)c1 | -2.2
Cc1ccc(C2Nc3ccccc3NC3=C2C(=O)CC(C)(C)C3)c(O)c1 (centres undefined) | 1.3
Cc1cccc(Nc2nc(-c3ccc(O)c(O)c3)cs2)n1 | 5.2*
CC(Oc1ccccc1-c1ccccc1)c1n[nH]c(=S)n1C (centres undefined) | 2.9
CCOC(=O)c1c(C)n(-c2ccccc2)c2ccc(OC)cc12 | 0.05
CNc1ccc(Br)cc1C(O)c1ccccc1 (centres undefined) | 3.4*
O=c1[nH]cnc2c1nnn2Cc1ccccc1Cl | -1.5
Cc1ccc(C(=O)CC2(O)C(=O)Nc3ccccc32)cc1 (centres undefined) | -0.4
CCOC(=O)c1cnc2c(C)cc(C)cc2c1Nc1ccc(N(C)C)cc1 | 2.9
CC(C)(C)c1cc(NC(=O)Nc2ccc(OCc3ccccc3)cc2)no1 | 0.88
CN(C)/C=N/c1nnc(Sc2nc3c(Cl)cc(Cl)cc3s2)s1 | -0.21
CCCNc1nc2c(c(=O)n(C)c(=O)n2C)n1CCC | -0.42
COc1cc(-c2cc3c(c(N)c2C#N)c(=O)oc2ccccc23)cc(OC)c1OC | 3.7*
O=S1(=O)N=C(Nc2nc(-c3ccc(Cl)cc3)cs2)c2ccccc21 | -1.5
O=C(NC1=NCCS1)c1cccs1 | -1.1
COc1ccc(C=Nc2cccc(NC(=O)c3ccccc3O)c2)cc1 | 1.9
Cc1ccc(S(=O)(=O)c2nc(-c3ccco3)oc2N2CCCCC2)cc1 | -0.48

Screens deposited in PubChem by Center for Chemical Genomics, University of Michigan.
